# Columns and labels:
# Assay in all cases: DAPPL (digital affinity profiling via proximity ligation, sequencing); 10 mM Tris-HCl pH 7.5, 50 mM NaCl, 1 mM DTT, 4% glycerol, room temperature, 30 min; GST-TFs on glutathione beads, 16-mer random dsDNA library, 0.1% formaldehyde crosslink after washing; high values mean tight binding
# FEV = target: T1, FEV (Homo sapiens, UniProt Q99581 1-238); settings: protein: recombinant; tags: N-terminal GST; dsDNA, one strand shown
# T1 sequence: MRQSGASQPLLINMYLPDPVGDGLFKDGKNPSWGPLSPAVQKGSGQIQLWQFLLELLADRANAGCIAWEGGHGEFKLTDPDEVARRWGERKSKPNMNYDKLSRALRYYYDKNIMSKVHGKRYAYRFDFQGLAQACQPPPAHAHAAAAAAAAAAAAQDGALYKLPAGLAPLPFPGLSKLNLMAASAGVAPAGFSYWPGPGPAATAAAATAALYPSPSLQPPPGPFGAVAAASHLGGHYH
# How it was run: (§1)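 Sequencing on an Illumina NextSeq500 followed washing, crosslinking with 0.1% formaldehyde, proximity ligation (BsaI/T4 ligase, 1 h, 37 °C) and PCR amplification of pools that had been incubated for 30 min at room temperature with 200 nmole of a random double-stranded 16-mer DNA library in Tris/NaCl/DTT/glycerol buffer. Each pool held DNA-barcoded human transcription factors, expressed in yeast as GST fusions and captured on glutathione beads, plus a tag-only sample. Binding signal is a hexamer's read frequency for a factor divided by its frequency in the tag-only sample.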
# ETV5 = ETV5 (Homo sapiens, UniProt P41161 1-510); settings: protein: recombinant; tags: N-terminal GST; dsDNA, one strand shown
# Chain of ETV5 (P41161 whole entry): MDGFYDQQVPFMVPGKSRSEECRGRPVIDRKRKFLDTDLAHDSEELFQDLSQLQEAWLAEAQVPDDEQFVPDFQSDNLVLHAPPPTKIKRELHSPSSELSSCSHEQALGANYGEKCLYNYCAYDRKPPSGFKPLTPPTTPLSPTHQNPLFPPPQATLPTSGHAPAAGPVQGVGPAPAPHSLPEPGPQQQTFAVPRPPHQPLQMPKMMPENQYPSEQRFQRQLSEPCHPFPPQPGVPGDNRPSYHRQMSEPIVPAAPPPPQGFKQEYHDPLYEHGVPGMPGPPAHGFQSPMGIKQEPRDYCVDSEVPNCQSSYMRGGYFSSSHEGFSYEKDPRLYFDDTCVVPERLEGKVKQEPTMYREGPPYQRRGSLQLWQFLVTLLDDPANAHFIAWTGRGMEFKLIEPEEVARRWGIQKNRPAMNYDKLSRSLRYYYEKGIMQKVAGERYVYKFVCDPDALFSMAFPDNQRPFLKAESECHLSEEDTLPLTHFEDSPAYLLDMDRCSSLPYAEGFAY
# How it was run: as §1
# HSF1 = HSF1 (Homo sapiens, UniProt Q00613 1-529); settings: protein: recombinant; tags: N-terminal GST; chain copies: 3; dsDNA, one strand shown
# Chain of HSF1 (Q00613 whole entry): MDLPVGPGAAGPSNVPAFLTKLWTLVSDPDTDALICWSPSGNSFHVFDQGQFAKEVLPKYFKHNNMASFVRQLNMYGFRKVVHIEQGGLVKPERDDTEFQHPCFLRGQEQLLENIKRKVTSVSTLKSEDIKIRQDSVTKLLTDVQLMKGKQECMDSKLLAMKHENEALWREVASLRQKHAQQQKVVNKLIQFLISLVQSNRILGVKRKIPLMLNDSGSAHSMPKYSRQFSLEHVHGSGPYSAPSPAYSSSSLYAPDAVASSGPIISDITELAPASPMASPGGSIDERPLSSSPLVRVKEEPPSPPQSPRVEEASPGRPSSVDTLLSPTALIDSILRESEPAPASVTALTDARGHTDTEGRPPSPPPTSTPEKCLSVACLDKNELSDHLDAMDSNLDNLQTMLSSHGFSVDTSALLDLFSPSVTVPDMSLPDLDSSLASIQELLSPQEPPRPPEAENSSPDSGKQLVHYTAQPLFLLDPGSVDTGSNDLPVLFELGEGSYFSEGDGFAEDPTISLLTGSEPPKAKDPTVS
# How it was run: as §1
# SPIC = target: T2, SPIC (Homo sapiens, UniProt Q8N5J4 1-248); settings: protein: recombinant; tags: N-terminal GST; dsDNA, one strand shown
# T2 sequence: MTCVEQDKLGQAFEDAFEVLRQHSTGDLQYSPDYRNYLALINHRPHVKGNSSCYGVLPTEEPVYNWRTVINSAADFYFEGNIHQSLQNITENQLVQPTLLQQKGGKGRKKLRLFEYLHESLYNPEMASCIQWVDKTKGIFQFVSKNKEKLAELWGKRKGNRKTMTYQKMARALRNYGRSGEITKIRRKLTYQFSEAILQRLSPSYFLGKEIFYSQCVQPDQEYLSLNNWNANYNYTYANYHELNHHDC
# How it was run: as §1
# ELF4 = ELF4 (Homo sapiens, UniProt Q99607 1-663); settings: protein: recombinant; tags: N-terminal GST; dsDNA, one strand shown
# Chain of ELF4 (Q99607 whole entry): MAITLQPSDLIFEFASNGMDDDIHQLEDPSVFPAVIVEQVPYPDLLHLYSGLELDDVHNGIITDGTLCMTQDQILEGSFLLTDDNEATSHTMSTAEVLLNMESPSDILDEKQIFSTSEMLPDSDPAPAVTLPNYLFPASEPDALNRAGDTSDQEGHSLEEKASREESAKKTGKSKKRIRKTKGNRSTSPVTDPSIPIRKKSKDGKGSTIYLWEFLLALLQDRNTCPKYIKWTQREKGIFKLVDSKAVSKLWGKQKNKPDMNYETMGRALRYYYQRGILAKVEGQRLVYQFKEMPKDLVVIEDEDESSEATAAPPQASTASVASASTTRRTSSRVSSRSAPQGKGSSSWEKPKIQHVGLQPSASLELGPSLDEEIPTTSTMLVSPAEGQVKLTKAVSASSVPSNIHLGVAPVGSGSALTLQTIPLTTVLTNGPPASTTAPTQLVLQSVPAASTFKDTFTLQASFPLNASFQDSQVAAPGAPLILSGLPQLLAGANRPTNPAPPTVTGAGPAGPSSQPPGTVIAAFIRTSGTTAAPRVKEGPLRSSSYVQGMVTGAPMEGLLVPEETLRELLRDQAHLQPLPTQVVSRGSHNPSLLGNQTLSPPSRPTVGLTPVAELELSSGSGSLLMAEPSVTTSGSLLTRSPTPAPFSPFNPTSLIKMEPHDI
# How it was run: as §1
# ELK4 = target: T3, ELK4 (Homo sapiens, UniProt P28324-2 1-405); settings: protein: recombinant; tags: N-terminal GST; dsDNA, one strand shown
# T3 sequence: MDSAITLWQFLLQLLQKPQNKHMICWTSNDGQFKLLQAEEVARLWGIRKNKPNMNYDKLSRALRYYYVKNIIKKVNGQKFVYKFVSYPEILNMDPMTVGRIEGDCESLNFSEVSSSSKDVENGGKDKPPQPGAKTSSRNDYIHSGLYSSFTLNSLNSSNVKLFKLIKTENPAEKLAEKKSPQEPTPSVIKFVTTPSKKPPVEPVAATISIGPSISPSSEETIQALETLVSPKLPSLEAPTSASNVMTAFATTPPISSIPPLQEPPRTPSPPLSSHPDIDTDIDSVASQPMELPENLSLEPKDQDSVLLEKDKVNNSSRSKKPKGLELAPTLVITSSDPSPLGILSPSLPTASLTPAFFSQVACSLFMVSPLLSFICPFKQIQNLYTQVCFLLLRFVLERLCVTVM
# How it was run: as §1
# ETV2 = target: T4, ETV2 (Homo sapiens, UniProt O00321 1-342); settings: protein: recombinant; tags: N-terminal GST; dsDNA, one strand shown
# T4 sequence: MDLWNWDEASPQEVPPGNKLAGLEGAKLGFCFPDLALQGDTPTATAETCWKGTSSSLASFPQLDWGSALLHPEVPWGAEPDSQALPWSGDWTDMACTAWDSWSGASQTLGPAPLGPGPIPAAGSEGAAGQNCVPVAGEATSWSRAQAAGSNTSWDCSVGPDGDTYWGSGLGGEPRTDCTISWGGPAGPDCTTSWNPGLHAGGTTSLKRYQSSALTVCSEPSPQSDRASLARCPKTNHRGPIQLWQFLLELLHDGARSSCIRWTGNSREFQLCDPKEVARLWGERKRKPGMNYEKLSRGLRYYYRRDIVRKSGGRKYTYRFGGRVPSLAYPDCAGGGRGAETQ
# How it was run: as §1
# ELF3 = target: T5, ELF3 (Homo sapiens, UniProt P78545 1-371); settings: protein: recombinant; tags: N-terminal GST; dsDNA, one strand shown
# T5 sequence: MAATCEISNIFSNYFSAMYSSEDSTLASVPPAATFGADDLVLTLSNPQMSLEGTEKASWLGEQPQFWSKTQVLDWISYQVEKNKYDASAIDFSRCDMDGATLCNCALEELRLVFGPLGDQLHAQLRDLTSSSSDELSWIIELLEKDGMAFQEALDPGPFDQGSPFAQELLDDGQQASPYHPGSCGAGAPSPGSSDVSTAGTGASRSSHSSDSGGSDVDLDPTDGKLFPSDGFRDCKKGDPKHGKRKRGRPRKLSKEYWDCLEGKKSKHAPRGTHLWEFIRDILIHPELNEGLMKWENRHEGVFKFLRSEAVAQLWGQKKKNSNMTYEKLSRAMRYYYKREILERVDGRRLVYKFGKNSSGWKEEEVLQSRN
# How it was run: as §1
# CRX = CRX (Homo sapiens, UniProt O43186 1-299); settings: protein: recombinant; tags: N-terminal GST; dsDNA, one strand shown
# Chain of CRX (O43186 whole entry): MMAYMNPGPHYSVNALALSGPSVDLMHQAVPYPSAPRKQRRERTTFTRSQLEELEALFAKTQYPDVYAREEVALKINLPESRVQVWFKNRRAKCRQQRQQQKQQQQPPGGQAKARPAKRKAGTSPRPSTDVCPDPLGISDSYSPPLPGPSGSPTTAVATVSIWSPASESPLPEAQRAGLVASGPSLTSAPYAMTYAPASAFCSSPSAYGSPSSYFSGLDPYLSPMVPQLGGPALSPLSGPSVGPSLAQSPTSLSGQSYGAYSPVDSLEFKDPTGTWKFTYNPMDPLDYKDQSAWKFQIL
# How it was run: as §1
# ERF = target: T6, ERF (Homo sapiens, UniProt P50548 1-548); settings: protein: recombinant; tags: N-terminal GST; dsDNA, one strand shown
# T6 sequence: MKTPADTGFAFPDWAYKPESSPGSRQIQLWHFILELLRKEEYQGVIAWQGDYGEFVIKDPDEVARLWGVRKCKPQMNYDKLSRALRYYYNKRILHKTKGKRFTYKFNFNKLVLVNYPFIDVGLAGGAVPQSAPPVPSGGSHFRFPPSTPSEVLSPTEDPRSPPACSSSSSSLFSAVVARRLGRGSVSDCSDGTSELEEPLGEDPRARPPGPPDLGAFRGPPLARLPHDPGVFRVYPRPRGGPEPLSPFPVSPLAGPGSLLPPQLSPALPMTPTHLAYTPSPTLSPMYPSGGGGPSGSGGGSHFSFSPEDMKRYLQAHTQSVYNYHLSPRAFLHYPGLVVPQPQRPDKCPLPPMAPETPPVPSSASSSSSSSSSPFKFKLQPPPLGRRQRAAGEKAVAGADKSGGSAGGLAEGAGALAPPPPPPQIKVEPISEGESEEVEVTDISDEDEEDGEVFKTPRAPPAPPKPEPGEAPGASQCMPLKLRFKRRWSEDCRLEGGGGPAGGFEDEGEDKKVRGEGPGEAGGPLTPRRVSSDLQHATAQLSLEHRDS
# How it was run: as §1
# ETV3L = target: T7, ETV3L (Homo sapiens, UniProt Q6ZN32 1-361); settings: protein: recombinant; tags: N-terminal GST; dsDNA, one strand shown
# T7 sequence: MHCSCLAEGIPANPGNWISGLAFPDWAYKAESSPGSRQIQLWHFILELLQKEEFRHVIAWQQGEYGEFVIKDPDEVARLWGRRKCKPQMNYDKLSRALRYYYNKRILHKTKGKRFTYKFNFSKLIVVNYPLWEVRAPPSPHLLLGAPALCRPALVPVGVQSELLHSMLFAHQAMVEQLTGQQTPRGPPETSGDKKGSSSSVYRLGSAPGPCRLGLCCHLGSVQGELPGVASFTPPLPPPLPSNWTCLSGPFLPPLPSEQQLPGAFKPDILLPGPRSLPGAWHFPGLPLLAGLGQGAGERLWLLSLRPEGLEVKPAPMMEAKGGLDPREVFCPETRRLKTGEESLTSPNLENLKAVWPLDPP
# How it was run: as §1
# ETS2 = target: T8, ETS2 (Homo sapiens, UniProt P15036 1-469); settings: protein: recombinant; tags: N-terminal GST; dsDNA, one strand shown
# T8 sequence: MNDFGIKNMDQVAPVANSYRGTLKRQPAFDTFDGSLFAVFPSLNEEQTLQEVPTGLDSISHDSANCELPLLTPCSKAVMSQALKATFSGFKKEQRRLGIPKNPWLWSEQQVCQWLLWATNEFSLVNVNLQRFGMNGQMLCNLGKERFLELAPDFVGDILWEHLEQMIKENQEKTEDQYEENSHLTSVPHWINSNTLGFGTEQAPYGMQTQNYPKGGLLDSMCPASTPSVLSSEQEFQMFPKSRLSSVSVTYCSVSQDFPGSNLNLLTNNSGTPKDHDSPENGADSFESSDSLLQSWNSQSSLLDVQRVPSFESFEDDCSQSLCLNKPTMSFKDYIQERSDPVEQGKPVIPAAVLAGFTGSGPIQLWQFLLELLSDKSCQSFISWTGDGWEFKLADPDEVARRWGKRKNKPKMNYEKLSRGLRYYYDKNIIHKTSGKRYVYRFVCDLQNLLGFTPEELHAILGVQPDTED
# How it was run: as §1
# SPDEF = target: T9, SPDEF (Homo sapiens, UniProt O95238 1-335); settings: protein: recombinant; tags: N-terminal GST; dsDNA, one strand shown
# T9 sequence: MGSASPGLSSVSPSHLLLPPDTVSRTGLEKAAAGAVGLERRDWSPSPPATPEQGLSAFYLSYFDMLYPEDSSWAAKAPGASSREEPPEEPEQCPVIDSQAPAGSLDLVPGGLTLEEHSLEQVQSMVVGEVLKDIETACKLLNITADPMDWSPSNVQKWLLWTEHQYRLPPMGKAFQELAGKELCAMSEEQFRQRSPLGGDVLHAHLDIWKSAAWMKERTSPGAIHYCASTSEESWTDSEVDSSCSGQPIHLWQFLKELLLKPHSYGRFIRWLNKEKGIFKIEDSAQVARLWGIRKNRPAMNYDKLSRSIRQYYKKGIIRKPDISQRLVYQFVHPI
# How it was run: as §1
# ETV7 = target: T10, ETV7 (Homo sapiens, UniProt Q9Y603 1-341); settings: protein: recombinant; tags: N-terminal GST; dsDNA, one strand shown
# T10 sequence: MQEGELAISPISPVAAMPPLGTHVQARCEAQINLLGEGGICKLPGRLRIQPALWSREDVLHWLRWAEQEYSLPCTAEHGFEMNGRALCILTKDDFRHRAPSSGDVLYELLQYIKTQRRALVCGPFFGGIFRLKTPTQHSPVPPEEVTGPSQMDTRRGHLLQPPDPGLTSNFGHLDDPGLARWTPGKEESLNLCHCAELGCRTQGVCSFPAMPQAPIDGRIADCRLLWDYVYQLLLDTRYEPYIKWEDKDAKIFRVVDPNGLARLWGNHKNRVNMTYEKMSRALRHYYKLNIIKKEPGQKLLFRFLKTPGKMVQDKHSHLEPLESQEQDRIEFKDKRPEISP
# How it was run: as §1
# ELF5 = target: T11, ELF5 (Homo sapiens, UniProt Q9UKW6-2 1-255); settings: protein: recombinant; tags: N-terminal GST; dsDNA, one strand shown
# T11 sequence: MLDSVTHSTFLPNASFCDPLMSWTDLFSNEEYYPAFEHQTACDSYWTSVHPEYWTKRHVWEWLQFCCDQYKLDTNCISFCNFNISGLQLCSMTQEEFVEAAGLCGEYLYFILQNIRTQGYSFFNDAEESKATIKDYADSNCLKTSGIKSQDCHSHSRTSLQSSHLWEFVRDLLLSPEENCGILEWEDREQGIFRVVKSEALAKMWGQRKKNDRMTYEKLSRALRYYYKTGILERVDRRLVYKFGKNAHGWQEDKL
# How it was run: as §1
# ETV3 = target: T12, ETV3 (Homo sapiens, UniProt P41162-2 1-143); settings: protein: recombinant; tags: N-terminal GST; dsDNA, one strand shown
# T12 sequence: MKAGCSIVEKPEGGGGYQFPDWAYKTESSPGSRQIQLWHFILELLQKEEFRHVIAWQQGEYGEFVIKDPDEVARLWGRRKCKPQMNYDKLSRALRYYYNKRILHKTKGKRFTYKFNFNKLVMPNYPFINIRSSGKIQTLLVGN
# How it was run: as §1
# ETV6 = ETV6 (Homo sapiens, UniProt P41212 1-452); settings: protein: recombinant; tags: N-terminal GST; dsDNA, one strand shown
# Chain of ETV6 (P41212 whole entry): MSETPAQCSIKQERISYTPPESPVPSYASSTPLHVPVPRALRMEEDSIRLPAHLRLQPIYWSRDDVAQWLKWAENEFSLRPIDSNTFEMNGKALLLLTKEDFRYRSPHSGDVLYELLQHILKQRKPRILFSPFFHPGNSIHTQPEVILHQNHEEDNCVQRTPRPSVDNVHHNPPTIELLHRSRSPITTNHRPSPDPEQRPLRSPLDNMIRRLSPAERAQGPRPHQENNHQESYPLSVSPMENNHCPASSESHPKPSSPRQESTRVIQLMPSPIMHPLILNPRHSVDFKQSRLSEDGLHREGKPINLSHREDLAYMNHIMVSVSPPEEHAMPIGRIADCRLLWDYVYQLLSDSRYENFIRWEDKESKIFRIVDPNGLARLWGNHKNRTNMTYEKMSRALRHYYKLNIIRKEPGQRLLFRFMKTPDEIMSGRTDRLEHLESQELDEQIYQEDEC
# How it was run: as §1
sequence,measurement,setting,value
CCCCGA,binding signal,FEV,"1.18 fold enrichment (6-mer frequency, TF over GST control)"
same,binding signal,ETV5,"1.14 fold enrichment (6-mer frequency, TF over GST control)"
same,binding signal,HSF1,"1.28 fold enrichment (6-mer frequency, TF over GST control)"
same,binding signal,SPIC,"1.14 fold enrichment (6-mer frequency, TF over GST control)"
same,binding signal,ELF4,"1.29 fold enrichment (6-mer frequency, TF over GST control)"
same,binding signal,ELK4,"1.15 fold enrichment (6-mer frequency, TF over GST control)"
same,binding signal,ETV2,"1.24 fold enrichment (6-mer frequency, TF over GST control)"
same,binding signal,ELF3,"1.35 fold enrichment (6-mer frequency, TF over GST control)"
same,binding signal,CRX,"1.14 fold enrichment (6-mer frequency, TF over GST control)"
same,binding signal,ERF,"1.15 fold enrichment (6-mer frequency, TF over GST control)"
same,binding signal,ETV3L,"1.23 fold enrichment (6-mer frequency, TF over GST control)"
same,binding signal,ETS2,"1.07 fold enrichment (6-mer frequency, TF over GST control)"
same,binding signal,SPDEF,"1.05 fold enrichment (6-mer frequency, TF over GST control)"
same,binding signal,ETV7,"1.06 fold enrichment (6-mer frequency, TF over GST control)"
same,binding signal,ELF5,"1.13 fold enrichment (6-mer frequency, TF over GST control)"
same,binding signal,ETV3,"1.05 fold enrichment (6-mer frequency, TF over GST control)"
same,binding signal,ETV6,"1.11 fold enrichment (6-mer frequency, TF over GST control)"

# — publication PMC7862700, “An all-to-all approach to the identification of sequence-specific readers for epigenetic DNA modifications on cytosine”
